Data from paper PMC11006913.

Legend:
Test in all cases: PBM; 200 nM protein, PBS
Conditions in all cases: dsDNA, one strand shown
HESX1 [1] = biological target: HESX1 (Homo sapiens, UniProt Q9UBX0 95-180, R165K)
HESX1 [2] = biological target: HESX1 (Homo sapiens, UniProt Q9UBX0 95-180)
ALX3 [3] = biological target: ALX3 (Homo sapiens, UniProt O95076 139-225, N203Q)
HESX1 [4] = biological target: HESX1 (Homo sapiens, UniProt Q9UBX0 95-180, R109Q)
HESX1 [5] = biological target: HESX1 (Homo sapiens, UniProt Q9UBX0 95-180, P111T)
HESX1 [6] = biological target: HESX1 (Homo sapiens, UniProt Q9UBX0 95-180, F115L)
SHOX [7] = biological target: SHOX (Homo sapiens, UniProt O15266 103-189)
ALX4 = ALX4 (Homo sapiens, UniProt Q9H161 200-286, Q225E)
MSX2 = MSX2 (Homo sapiens, UniProt P35548 130-214, R199I)
ALX1 [8] = biological target: ALX1 (Homo sapiens, UniProt Q15699 118-204, L144V)
SHOX [9] = biological target: SHOX (Homo sapiens, UniProt O15266 103-189, R173C)
ALX1 [10] = biological target: ALX1 (Homo sapiens, UniProt Q15699 118-204, L144R)
ALX3 [11] = biological target: ALX3 (Homo sapiens, UniProt O95076 139-225)
PROP1 [12] = biological target: PROP1 (Homo sapiens, UniProt O75360 56-141)
PROP1 [13] = biological target: PROP1 (Homo sapiens, UniProt O75360 56-141, R99H)
ALX3 [14] = biological target: ALX3 (Homo sapiens, UniProt O95076 139-225, L168Q)
ALX3 [15] = biological target: ALX3 (Homo sapiens, UniProt O95076 139-225, L168V)
PROP1 [16] = biological target: PROP1 (Homo sapiens, UniProt O75360 56-141, F88S)
ALX1 [17] = biological target: ALX1 (Homo sapiens, UniProt Q15699 118-204)
ALX3 [18] = biological target: ALX3 (Homo sapiens, UniProt O95076 139-225, N203S)
Chain of ALX3 (Homo sapiens, UniProt O95076 139-225, N203S) (O95076 139-225 N203S): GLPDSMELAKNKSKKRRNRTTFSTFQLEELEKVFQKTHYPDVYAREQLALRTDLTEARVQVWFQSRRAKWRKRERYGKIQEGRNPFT

Chain of ALX4 (Q9H161 200-286 Q225E): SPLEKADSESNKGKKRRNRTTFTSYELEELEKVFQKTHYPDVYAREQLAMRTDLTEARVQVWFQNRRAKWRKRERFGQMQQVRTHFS
Chain of HESX1 (Homo sapiens, UniProt Q9UBX0 95-180, R165K) (Q9UBX0 95-180 R165K): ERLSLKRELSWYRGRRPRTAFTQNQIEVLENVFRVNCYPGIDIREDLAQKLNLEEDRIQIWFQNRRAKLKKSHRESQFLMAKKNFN
Chain of SHOX (Homo sapiens, UniProt O15266 103-189, R173C) (O15266 103-189 R173C): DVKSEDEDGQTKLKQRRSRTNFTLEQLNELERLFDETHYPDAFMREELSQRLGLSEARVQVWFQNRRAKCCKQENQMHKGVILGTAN
Chain of ALX3 (Homo sapiens, UniProt O95076 139-225, L168V) (O95076 139-225 L168V): as the sequence (O95076 139-225 N203S) above, with L30V, S65N counted along it
Chain of PROP1 (Homo sapiens, UniProt O75360 56-141, R99H) (O75360 56-141 R99H): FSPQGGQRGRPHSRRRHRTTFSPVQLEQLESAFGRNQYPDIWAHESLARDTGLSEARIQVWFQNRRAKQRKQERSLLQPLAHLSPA
Chain of ALX1 (Homo sapiens, UniProt Q15699 118-204, L144V) (Q15699 118-204 L144V): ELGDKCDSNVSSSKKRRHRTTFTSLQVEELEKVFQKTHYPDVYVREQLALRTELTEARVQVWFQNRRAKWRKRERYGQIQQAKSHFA
Chain of MSX2 (P35548 130-214 R199I): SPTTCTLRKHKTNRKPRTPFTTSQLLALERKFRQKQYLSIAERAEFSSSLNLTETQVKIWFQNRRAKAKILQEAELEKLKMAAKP
Chain of ALX3 (Homo sapiens, UniProt O95076 139-225) (O95076 139-225): as the sequence (O95076 139-225 N203S) above, with S65N counted along it
Chain of ALX1 (Homo sapiens, UniProt Q15699 118-204, L144R) (Q15699 118-204 L144R): as the sequence (Q15699 118-204 L144V) above, with V27R counted along it
Chain of HESX1 (Homo sapiens, UniProt Q9UBX0 95-180) (Q9UBX0 95-180): as the sequence (Q9UBX0 95-180 R165K) above, with K71R counted along it
Chain of SHOX (Homo sapiens, UniProt O15266 103-189) (O15266 103-189): as the sequence (O15266 103-189 R173C) above, with C71R counted along it
Chain of PROP1 (Homo sapiens, UniProt O75360 56-141, F88S) (O75360 56-141 F88S): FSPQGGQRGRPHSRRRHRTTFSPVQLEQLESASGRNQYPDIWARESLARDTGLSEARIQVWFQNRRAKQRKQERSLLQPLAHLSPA
Chain of ALX3 (Homo sapiens, UniProt O95076 139-225, L168Q) (O95076 139-225 L168Q): as the sequence (O95076 139-225 N203S) above, with L30Q, S65N counted along it
Chain of ALX3 (Homo sapiens, UniProt O95076 139-225, N203Q) (O95076 139-225 N203Q): as the sequence (O95076 139-225 N203S) above, with S65Q counted along it
Chain of HESX1 (Homo sapiens, UniProt Q9UBX0 95-180, F115L) (Q9UBX0 95-180 F115L): as the sequence (Q9UBX0 95-180 R165K) above, with F21L, K71R counted along it
Chain of ALX1 (Homo sapiens, UniProt Q15699 118-204) (Q15699 118-204): as the sequence (Q15699 118-204 L144V) above, with V27L counted along it
Chain of HESX1 (Homo sapiens, UniProt Q9UBX0 95-180, R109Q) (Q9UBX0 95-180 R109Q): as the sequence (Q9UBX0 95-180 R165K) above, with R15Q, K71R counted along it
Chain of HESX1 (Homo sapiens, UniProt Q9UBX0 95-180, P111T) (Q9UBX0 95-180 P111T): as the sequence (Q9UBX0 95-180 R165K) above, with P17T, K71R counted along it
Chain of PROP1 (Homo sapiens, UniProt O75360 56-141) (O75360 56-141): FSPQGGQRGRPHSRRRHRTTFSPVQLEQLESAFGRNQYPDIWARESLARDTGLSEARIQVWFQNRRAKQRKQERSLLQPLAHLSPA

Sequence | binding signal (HESX1 [1]) | binding signal (HESX1 [2]) | binding signal (ALX3 [3]) | binding signal (HESX1 [4]) | binding signal (HESX1 [5]) | binding signal (HESX1 [6]) | binding signal (SHOX [7]) | binding signal (ALX4) | binding signal (MSX2) | binding signal (ALX1 [8]) | binding signal (SHOX [9]) | binding signal (ALX1 [10]) | binding signal (ALX3 [11]) | binding signal (PROP1 [12]) | binding signal (PROP1 [13]) | binding signal (ALX3 [14]) | binding signal (ALX3 [15]) | binding signal (PROP1 [16]) | binding signal (ALX1 [17]) | binding signal (ALX3 [18])
ATTAATAG | 10.6 upbm affinity estimate (log intensity, higher = more binding, comparable within an allelic series) | 10.6 upbm affinity estimate (log intensity, higher = more binding, comparable within an allelic series) | 8.58 upbm affinity estimate (log intensity, higher = more binding, comparable within an allelic series) | 8.2 upbm affinity estimate (log intensity, higher = more binding, comparable within an allelic series) | 9.29 upbm affinity estimate (log intensity, higher = more binding, comparable within an allelic series) | 7.97 upbm affinity estimate (log intensity, higher = more binding, comparable within an allelic series) | – | – | – | – | – | – | – | – | – | – | – | – | – | –
GTCAATTA | 13.1 upbm affinity estimate (log intensity, higher = more binding, comparable within an allelic series) | 13.1 upbm affinity estimate (log intensity, higher = more binding, comparable within an allelic series) | 8.23 upbm affinity estimate (log intensity, higher = more binding, comparable within an allelic series) | 9.32 upbm affinity estimate (log intensity, higher = more binding, comparable within an allelic series) | 11.6 upbm affinity estimate (log intensity, higher = more binding, comparable within an allelic series) | 7.69 upbm affinity estimate (log intensity, higher = more binding, comparable within an allelic series) | 12.4 upbm affinity estimate (log intensity, higher = more binding, comparable within an allelic series) | 13.4 upbm affinity estimate (log intensity, higher = more binding, comparable within an allelic series) | 12.6 upbm affinity estimate (log intensity, higher = more binding, comparable within an allelic series) | 11.8 upbm affinity estimate (log intensity, higher = more binding, comparable within an allelic series) | 9.5 upbm affinity estimate (log intensity, higher = more binding, comparable within an allelic series) | 11.4 upbm affinity estimate (log intensity, higher = more binding, comparable within an allelic series) | 12.5 upbm affinity estimate (log intensity, higher = more binding, comparable within an allelic series) | 11.4 upbm affinity estimate (log intensity, higher = more binding, comparable within an allelic series) | 11.8 upbm affinity estimate (log intensity, higher = more binding, comparable within an allelic series) | 10.7 upbm affinity estimate (log intensity, higher = more binding, comparable within an allelic series) | 10.1 upbm affinity estimate (log intensity, higher = more binding, comparable within an allelic series) | 7.62 upbm affinity estimate (log intensity, higher = more binding, comparable within an allelic series) | 12.4 upbm affinity estimate (log intensity, higher = more binding, comparable within an allelic series) | 8.41 upbm affinity estimate (log intensity, higher = more binding, comparable within an allelic series)
AATTAGTC | 11.5 upbm affinity estimate (log intensity, higher = more binding, comparable within an allelic series) | 11.8 upbm affinity estimate (log intensity, higher = more binding, comparable within an allelic series) | 8.3 upbm affinity estimate (log intensity, higher = more binding, comparable within an allelic series) | 8.88 upbm affinity estimate (log intensity, higher = more binding, comparable within an allelic series) | 10.4 upbm affinity estimate (log intensity, higher = more binding, comparable within an allelic series) | 7.67 upbm affinity estimate (log intensity, higher = more binding, comparable within an allelic series) | 11.7 upbm affinity estimate (log intensity, higher = more binding, comparable within an allelic series) | 12.8 upbm affinity estimate (log intensity, higher = more binding, comparable within an allelic series) | 12.3 upbm affinity estimate (log intensity, higher = more binding, comparable within an allelic series) | 11.5 upbm affinity estimate (log intensity, higher = more binding, comparable within an allelic series) | 9.37 upbm affinity estimate (log intensity, higher = more binding, comparable within an allelic series) | 11.1 upbm affinity estimate (log intensity, higher = more binding, comparable within an allelic series) | 12.2 upbm affinity estimate (log intensity, higher = more binding, comparable within an allelic series) | 11.1 upbm affinity estimate (log intensity, higher = more binding, comparable within an allelic series) | 11 upbm affinity estimate (log intensity, higher = more binding, comparable within an allelic series) | 10.3 upbm affinity estimate (log intensity, higher = more binding, comparable within an allelic series) | 9.88 upbm affinity estimate (log intensity, higher = more binding, comparable within an allelic series) | 7.67 upbm affinity estimate (log intensity, higher = more binding, comparable within an allelic series) | 12.1 upbm affinity estimate (log intensity, higher = more binding, comparable within an allelic series) | 8.39 upbm affinity estimate (log intensity, higher = more binding, comparable within an allelic series)
CTAATTGA | 13.2 upbm affinity estimate (log intensity, higher = more binding, comparable within an allelic series) | 13.2 upbm affinity estimate (log intensity, higher = more binding, comparable within an allelic series) | 8.21 upbm affinity estimate (log intensity, higher = more binding, comparable within an allelic series) | 9.83 upbm affinity estimate (log intensity, higher = more binding, comparable within an allelic series) | 11.8 upbm affinity estimate (log intensity, higher = more binding, comparable within an allelic series) | 7.77 upbm affinity estimate (log intensity, higher = more binding, comparable within an allelic series) | 12.6 upbm affinity estimate (log intensity, higher = more binding, comparable within an allelic series) | 13.5 upbm affinity estimate (log intensity, higher = more binding, comparable within an allelic series) | 12.8 upbm affinity estimate (log intensity, higher = more binding, comparable within an allelic series) | 11.9 upbm affinity estimate (log intensity, higher = more binding, comparable within an allelic series) | 9.97 upbm affinity estimate (log intensity, higher = more binding, comparable within an allelic series) | 11.5 upbm affinity estimate (log intensity, higher = more binding, comparable within an allelic series) | 12.7 upbm affinity estimate (log intensity, higher = more binding, comparable within an allelic series) | 11.8 upbm affinity estimate (log intensity, higher = more binding, comparable within an allelic series) | 12.1 upbm affinity estimate (log intensity, higher = more binding, comparable within an allelic series) | 10.8 upbm affinity estimate (log intensity, higher = more binding, comparable within an allelic series) | 10.2 upbm affinity estimate (log intensity, higher = more binding, comparable within an allelic series) | 7.7 upbm affinity estimate (log intensity, higher = more binding, comparable within an allelic series) | 12.8 upbm affinity estimate (log intensity, higher = more binding, comparable within an allelic series) | 8.38 upbm affinity estimate (log intensity, higher = more binding, comparable within an allelic series)
